Results published in PubChem BioAssay AID1159580 (chemical genetic matrix, 2015).
Values joined by “and” are separate entries in the source; they are usually repeats but may differ in a detail not shown here. Identical values can stand only once. Among all 5,500 compounds or so, about 2,000 (36%) were called active. About 18% were inconclusive and are not listed. Rule as the data show it: active = normalized growth mostly below about 0.91 (no sharp cut-off); inconclusive = no clear call, values can overlap the other calls; inactive = mostly above about 0.92. The list shows a part of the results.

Assay: chemical genetic growth profiling, strain panel (AID 1159580);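 also: tested at 20 µM; growth read once vehicle control cultures reached saturation at 30 °C; 1 = growth at the plate median or of vehicle wells; lower values mean less growth of the strain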
Settings: S. cerevisiae deletion strains, growth OD

Measured: normalized growth

OC/C=C/c1ccc(O)c(O)c1
inactive: locus YAL013W, strain DEP1, active compounds read low 0.995 | locus YAL021C, strain ccr4, active compounds read low 0.977 | locus YAL026C, strain drs2, active compounds read low 1 | locus YAL030W, strain snc1, active compounds read low 0.995 | locus YBL061C, strain skt5, active compounds read low 0.996 | locus YBR009C, strain hhf1, active compounds read low 0.994 | locus YBR021W, strain FUR4, active compounds read low 1.03 | locus YBR023C, strain chs3, active compounds read low 0.995 | locus YBR171W, strain sec66, active compounds read low 1.01 | locus YBR229C, strain ROT2, active compounds read low 1 | locus YBR231C, strain swc5, active compounds read low 0.993 | locus YBR279W, strain paf1, active compounds read low 0.996 | locus YCL011C, strain gbp2, active compounds read low 0.994 | locus YCL016C, strain dcc1, active compounds read low 0.995 | locus YCL029C, strain bik1, active compounds read low 0.96 | locus YCL061C, strain MRC1, active compounds read low 0.996 | locus YCL069W, strain vba3, active compounds read low 0.992 | locus YCR088W, strain abp1, active compounds read low 1.01 | locus YDL005C, strain med2, active compounds read low 0.996 | locus YDL035C, strain GPR1, active compounds read low 1.02 | locus YDL040C, strain nat1, active compounds read low 0.988 | locus YDL074C, strain BRE1, active compounds read low 0.945 | locus YDL101C, strain DUN1, active compounds read low 0.991 | locus YDL134C, strain PPH21, active compounds read low 1.05 | locus YDL185W, strain tfp1, active compounds read low 0.953 | locus YDL192W, strain arf1, active compounds read low 0.973 | locus YDR001C, strain nth1, active compounds read low 0.994 | locus YDR069C, strain doa4, active compounds read low 1.01 | locus YDR101C, strain arx1, active compounds read low 0.962 | locus YDR137W, strain rgp1, active compounds read low 0.968 | locus YDR159W, strain sac3, active compounds read low 0.966 | locus YDR162C, strain NBP2, active compounds read low 0.993 | locus YDR195W, strain ref2 0.951 | locus YDR297W, strain sur2, active compounds read low 1 | locus YDR318W, strain mcm21, active compounds read low 0.984 | locus YDR334W, strain swr1, active compounds read low 0.991 | locus YDR335W, strain msn5, active compounds read low 0.996 | locus YDR388W, active compounds read low 0.98 | locus YDR392W, strain spt3, active compounds read low 1.01 | locus YDR502C, strain sam2, active compounds read low 0.993 | locus YEL003W, strain gim4, active compounds read low 0.997 | locus YEL037C, strain rad23, active compounds read low 1 | locus YEL061C, strain CIN8 (second series), active compounds read low 0.991 | locus YEL061C, strain CIN8, active compounds read low 0.978 | locus YER015W, strain faa2, active compounds read low 1 | locus YER016W, strain bim1, active compounds read low 0.992 | locus YER110C, active compounds read low 0.954 | locus YER111C, strain swi4, active compounds read low 1.01 | locus YER155C, strain BEM2 (second series), active compounds read low 0.991 | locus YER155C, strain BEM2, active compounds read low 0.987 | locus YER167W, strain BCK2, active compounds read low 0.978 | locus YFR010W, strain ubp6, active compounds read low 0.999 | locus YGL078C, strain dbp3, active compounds read low 1.02 | locus YGL086W, strain mad1, active compounds read low 0.937 | locus YGL167C, strain pmr1, active compounds read low 1 | locus YGL173C, strain kem1, active compounds read low 1.01 | locus YGL227W, strain vid30, active compounds read low 1.01 | locus YGL240W, strain doc1, active compounds read low 1.03 | locus YGL248W, strain PDE1, active compounds read low 1.01 | locus YGL253W, strain hxk2, active compounds read low 1.01 | locus YGR135W, strain pre9, active compounds read low 1 | locus YHR013C, strain ard1, active compounds read low 0.976 | locus YHR027C, strain rpn1, active compounds read low 0.987 | locus YHR030C, strain SLT2, active compounds read low 0.978 and 0.986 | locus YHR079C, strain IRE1 (second series), active compounds read low 0.96 | locus YHR079C, strain IRE1, active compounds read low 0.996 | locus YHR094C, strain hxt1, active compounds read low 0.969 | locus YHR129C, strain ARP1, active compounds read low 0.991 | locus YHR142W, strain chs7, active compounds read low 1 | locus YHR200W, strain rpn10, active compounds read low 0.966 | locus YIL066C, strain RNR3, active compounds read low 0.996 | locus YIL073C, strain SPO22, active compounds read low 0.912 | locus YIL125W, strain kgd1, active compounds read low 0.98 | locus YIR030C, strain dcg1, active compounds read low 0.969 | locus YJL092W, strain hpr5, active compounds read low 0.995 | locus YJL095W, strain BCK1 (second series), active compounds read low 1 | locus YJL095W, strain BCK1, active compounds read low 1.02 and 0.999 | locus YJL115W, strain asf1, active compounds read low 0.999 | locus YJL129C, strain trk1, active compounds read low 0.994 | locus YJL134W, strain LCB3, active compounds read low 0.986 | locus YJL154C, strain vps35, active compounds read low 0.998 | locus YJL164C, strain tpk1, active compounds read low 0.998 | locus YJL166W, strain qcr8, active compounds read low 1 | locus YJL168C, strain set2, active compounds read low 0.962 | locus YJL187C, strain SWE1 (second series), active compounds read low 0.997 | locus YJL187C, strain SWE1, active compounds read low 0.992 | locus YJR043C, strain POL32, active compounds read low 1.02 | locus YJR066W, strain TOR1, active compounds read low 0.946 | locus YJR075W, strain HOC1, active compounds read low 0.984 | locus YKL009W, strain mrt4, active compounds read low 1.01 | locus YKL068W, active compounds read low 0.959 | locus YKL085W, strain MDH1 (second series), active compounds read low 0.95 | locus YKL085W, strain MDH1, active compounds read low 0.95 | locus YKL160W, strain elf1, active compounds read low 1 | locus YKR001C, strain vps1, active compounds read low 0.972 | locus YKR026C, strain gcn3, active compounds read low 1 | locus YKR091W, strain srl3, active compounds read low 1 | locus YLL001W, strain dnm1, active compounds read low 0.989 | locus YLL026W, active compounds read low 1 | locus YLL041C, strain sdh2, active compounds read low 0.999 | locus YLR027C, strain aat2, active compounds read low 0.988 | locus YLR039C, strain RIC1, active compounds read low 0.938 | locus YLR058C, strain SHM2, active compounds read low 0.996 | locus YLR102C, strain apc9, active compounds read low 0.961 | locus YLR113W, strain HOG1, active compounds read low 0.98 | locus YLR221C, strain rsa3, active compounds read low 1 | locus YLR258W, strain gsy2, active compounds read low 1.02 | locus YLR262C, strain YPT6 (second series), active compounds read low 0.991 | locus YLR262C, strain YPT6, active compounds read low 0.942 | locus YLR268W, strain sec22, active compounds read low 0.96 | locus YLR320W, strain mms22, active compounds read low 1 | locus YLR330W, strain CHS5, active compounds read low 0.934 | locus YLR342W, strain FKS1 (second series), active compounds read low 1.04 | locus YLR342W, strain FKS1, active compounds read low 1.01 | locus YLR357W, strain rsc2, active compounds read low 0.988 | locus YLR370C, strain arc18, active compounds read low 0.993 | locus YLR384C, strain iki3, active compounds read low 0.992 | locus YLR418C, strain cdc73, active compounds read low 0.988 | locus YML016C, strain PPZ1, active compounds read low 0.992 | locus YML032C, strain rad52, active compounds read low 1.01 | locus YML120C, strain ndi1, active compounds read low 0.992 | locus YML124C, strain tub3, active compounds read low 0.96 | locus YMR058W, strain fet3, active compounds read low 1.01 | locus YMR078C, strain ctf18, active compounds read low 0.95 | locus YMR125W, strain sto1, active compounds read low 0.995 | locus YMR129W, active compounds read low 0.997 | locus YMR205C, strain PFK2, active compounds read low 0.983 | locus YMR223W, strain ubp8, active compounds read low 0.98 | locus YMR231W, strain pep5, active compounds read low 0.979 | locus YMR263W, strain SAP30, active compounds read low 0.989 | locus YMR307W, strain GAS1, active compounds read low 1.09 | locus YNL067W, strain RPL9B, active compounds read low 0.997 | locus YNL071W, strain lat1, active compounds read low 0.993 | locus YNL128W, strain TEP1, active compounds read low 0.966 | locus YNL153C, strain GIM3, active compounds read low 0.999 | locus YNL183C, strain NPR1, active compounds read low 0.963 | locus YNL209W, strain ssb2, active compounds read low 0.991 | locus YNL233W, strain BNI4, active compounds read low 0.994 | locus YNL248C, strain rpa49, active compounds read low 1 | locus YNL250W, strain rad50, active compounds read low 0.909 | locus YNL271C, strain bni1, active compounds read low 0.963 | locus YNL298W, strain CLA4, active compounds read low 0.991 | locus YNL307C, strain MCK1, active compounds read low 0.953 | locus YNL322C, strain KRE1 (second series), active compounds read low 1 | locus YNR049C, strain mso1, active compounds read low 0.997 | locus YNR052C, strain pop2, active compounds read low 0.98 | locus YOL012C, strain htz1 0.905 | locus YOL147C, strain pex11, active compounds read low 0.963 | locus YOR001W, strain rrp6, active compounds read low 1.01 | locus YOR061W, strain CKA2, active compounds read low 0.995 | locus YOR069W, strain VPS5, active compounds read low 0.986 | locus YOR070C, strain gyp1, active compounds read low 0.985 | locus YOR080W, strain dia2, active compounds read low 0.994 | locus YOR083W, strain WHI5, active compounds read low 1 | locus YOR106W, strain vam3, active compounds read low 1.01 | locus YOR136W, strain idh2, active compounds read low 0.953 | locus YOR144C, strain elg1, active compounds read low 0.971 | locus YOR184W, strain ser1, active compounds read low 1.02 | locus YOR231W, strain MKK1, active compounds read low 1 | locus YOR265W, strain rbl2, active compounds read low 0.989 | locus YOR270C, strain vph1, active compounds read low 0.994 | locus YOR290C, strain snf2, active compounds read low 1.02 | locus YOR316C, strain cot1, active compounds read low 0.957 | locus YPL051W, strain arl3, active compounds read low 1.05 | locus YPL055C, strain LGE1, active compounds read low 1 | locus YPL078C, strain atp4, active compounds read low 0.994 | locus YPL106C, strain sse1, active compounds read low 0.988 | locus YPL240C, strain hsp82, active compounds read low 0.995 | locus YPL241C, strain CIN2, active compounds read low 0.988 | locus YPL256C, strain CLN2, active compounds read low 0.956 | locus YPR119W, strain clb2, active compounds read low 0.946 | locus YPR141C, strain kar3, active compounds read low 0.938 | locus YPR163C, strain tif3, active compounds read low 0.973 | locus YPR167C, strain met16, active compounds read low 0.967 | strain wtn01, active compounds read low 0.949
active: locus YGR252W, strain gcn5, active compounds read low 1.24 [resistant] | locus YLR371W, strain rom2, active compounds read low 0.86
